A selection: hits, their analogues and other compounds. The true share with any hit is near 11%.
HCV inhibitor: HCV inhibition; hit rate 3.4% among 340,000; Huh7.5.1 HCVcc-Cre infection, luciferase reporter, 44 h; Potency, µM (doses to about 41.8 µM), for the others: at the top dose activity change, negative = inhibition, most hits filed as inhibitors; AID 651820; further: on the % scale 0 is the no-effect control and ±100 the full control effect
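Cells (1,000/well) were plated 4 h before compound, then infected with HCVcc-Cre virus (~0.5 moi). After 44 h further culture, infection was read as luciferase luminescence following a 15 min substrate incubation at room temperature.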
Vaccinia mCherry: vaccinia inhibition (mCherry reporter). hit rate 0.63% among 310,000. Vaccinia virus mCherry reporter infection, fluorescence. Potency, µM (titrated, usually from 36.5 µM), for the others: at the highest dose activity change, negative = inhibition, actives largely listed as inhibitors; calls by dose curve; tested in A549 cells; further: on the % scale 0 is the no-effect control and ±100 the full control effect; nearly all actives have a fitted effect of over 35% in size
VACV Venus inh: vaccinia inhibition (Venus reporter). Vaccinia virus Venus reporter expression, fluorescence. Potency, µM (series often up to 36.5 µM), for the others: at the highest dose activity change, negative = inhibition, hits mostly inhibitors. hit rate 0.46% among 330,000; calls by dose curve; tested in A549 cells; further: on the % scale 0 is the no-effect control and ±100 the full control effect; nearly all actives have a fitted effect of over 30% in size
Pf growth 48h: inhibits P. falciparum growth in the first generation, 48 h. P. falciparum luciferase growth in erythrocytes, 48 h. hit rate 5.9% among 310,000. Potency, µM (series often up to 28.7 µM), for inactives: top-dose activity change, negative = inhibition, hits mostly inhibitors; further: on the % scale 0 is the no-effect control and ±100 the full control effect
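A one-generation exposure of luciferase-tagged malaria parasites in RPMI 1640/Albumax erythrocyte culture, 37 C and 5% CO2. Inhibition is inferred from decreased luminescence after adding detection reagent.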
NS1 function inh: influenza NS1 inhibition; Potency, µM (top dose mostly 46.1 µM), inactives show at the highest dose activity, positive = more growth; hit rate 0.4% among 270,000; AID 2326; calls by dose curve; further: actives are rising curves; nearly all actives have a fitted effect of over 50% in size
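A cell-based growth assay was used: compounds that relieve NS1-induced slow growth of budding yeast raise OD600. Assay medium was yeast nitrogen base with ammonium sulphate and -URA supplement, pH 6.0, with 2% galactose.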
Pf growth 96h: P. falciparum growth inhibition at 96 hour, primary screen for plastid delayed-death inhibitors | P. falciparum luciferase reporter growth, 96 h | Potency, µM (titrated, usually from 28.7 µM), inactives show top-dose activity change, negative = inhibition, actives largely listed as inhibitors | hit rate 6.9% among 320,000 | AID 504834; further: on the % scale 0 is the no-effect control and ±100 the full control effect
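Two-generation exposure (96 h) targets delayed-death phenotype. Reporter parasites carrying integrated firefly luciferase, in red cells at 2% hematocrit and 0.05% parasitemia final, kept at 37 C, 5% CO2; luminescence loss indicates inhibition.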
An asterisk follows results filed as active; i = inactive; ? = inconclusive; . = no result shown; [ ] = another dose, or the depositor's remark. Unless noted, the call rests on the fitted dose curve; in most records, active means well fitted inhibition curve with a large enough effect; inconclusive means small, poorly fitted or top-dose-only effect, or another doubt; inactive means no such curve, though single readings can be large or run the other way. Potency means the concentration at half of the fitted maximal effect.

SMILES	HCV inhibitor	Vaccinia mCherry	VACV Venus inh	Pf growth 48h	NS1 function inh	Pf growth 96h
CC(C)n1ncc2c(C(=O)Nc3ccccc3SCC(N)=O)cc(C3CC3)nc21	.	-18%	-17%	.	.	.
CCOc1ccc(NC(=S)N(CCc2c(C)[nH]c3ccc(C)cc23)Cc2cccnc2)cc1	-8%[8.37 µM]	-23%	-17%	?	10%	3.7µM*
O=C(NCCc1ccccc1)C1CCN(Cc2ccccc2F)CC1	11%	i	-8%	10%	1%	35%
CN(C)S(=O)(=O)N1CCc2ccc(NC(=O)c3ccccc3Cl)cc2C1	?	i	-12%	5%	-12%	5.9µM*
Cc1ccc(-c2nnn(CC(=O)N(CC(=O)NC3CCCC3)c3ccc(F)c(Cl)c3)n2)o1	?	i[1.46 µM]	?	9.3µM*	0%	13µM*
CC(C)(C)OC(=O)NCCCC[C@@H](C(=O)NCCCCCCCCCCC(=O)N1CCN(C(=O)OC(C)(C)C)CC1)n1cc(CCCC(=O)O)nn1	17%	-15%	2%	7.4µM*	.	5.9µM*
Cc1ccc(S(=O)(=O)Oc2ccc(/C=C(/NC(=O)c3ccccc3)C(=O)Nc3ccccc3)cc2)cc1	?	.	0%	?	?	9.3µM*
CCOc1nc(-c2ccccc2)ccc1-c1noc(-c2ccco2)n1	10µM*	-13%	-9%	?	-2%	16%
COc1ccc(Cl)cc1/C=C/c1ccc2cccc(O)c2n1	?	.	.	.	2%	7%
O=c1ccc(N=Nc2ccccc2)ccc1O	?	?	-26%	10µM*	-99%	13µM*
Cc1nc(NC(=O)c2ccccc2)sc1-c1csc(NCCc2ccccc2)n1	10µM*	.	.	.	27%	4.1µM*
COc1ccc(C(=O)CSc2ncn[nH]2)cc1OC	21%	-13%	-5%	16%	5%	-1%
Brc1ccc(/C=N/Nc2ccccc2)cc1	5%	-12%	-16%	81%	-8%	-69%
CNC(=O)c1ccsc1NC(=O)C1CCN(S(=O)(=O)c2ccc(Cl)s2)CC1	?	-12%	?	?	.	?
COC(=O)c1ccc(CNC(=O)CSC2=NCCS2)cc1	-4%	-4%	-1%	5%	.	31%
O=C(CCC(=O)N1CCN(S(=O)(=O)c2ccc(Cl)cc2)CC1)Nc1ccc2ccccc2c1	?	?	?	-11%	-4%	-2%
COc1cc2c(cc1NC(=O)Cc1ccc(C)cc1)oc1ccccc12	10µM*	.	.	70%	12%	-29%
O=C(N/N=C/c1ccco1)c1cc(-c2ccc(Br)s2)[nH]n1	-6%	-10%	-7%	?	2%	?
CCOC(=O)c1c(S(=O)(=O)N2CCN(C)CC2)c(C)n(C)c1C	7%	.	.	12%	3%	?
Cc1ccccc1Cn1cc(NC(=O)c2cc3nc(-c4ccco4)cc(C(F)(F)F)n3n2)cn1	10µM*	?	-22%	?	-53%	50%
COc1ccc(C(=O)Nc2ccccc2C(=O)NC(Cc2ccc(O)cc2)C(=O)NNC(=O)c2ccccc2)cc1 (configuration not stated)	-3%	-2%	-15%	10µM*	29%	32%
CS(=O)(=O)Nc1ccc(Cc2noc(-c3ccc4[nH]cc(CCN)c4c3)n2)cc1	.	-15%	-2%	.	.	.
COc1ccc(N(C(=O)c2snc(C(N)=O)c2N)C(C(=O)NC2CCCC2)c2ccc(F)cc2)c(OC)c1 (configuration not stated)	11µM*	i	5%	?	9%	219%
O=C(Cn1cccc(C(F)(F)F)c1=O)c1ccc(Cl)cc1	8%	-8%	-12%	?	-3%	?
COC(=O)c1ccc(C(=O)OC)c(NC(=O)CN2CCN(c3ccccc3OC)CC2)c1	?	-9%	-9%	13µM*	-25%	-19%
SMILES	HCV inhibitor	Vaccinia mCherry	VACV Venus inh	Pf growth 48h	NS1 function inh	Pf growth 96h
Cc1sc(NC(=O)c2ccco2)c(CN2CCN(c3ccccn3)CC2)c1C	?	.	.	9.3µM*	-128%	8%
CCCc1nnc(NC(=O)Nc2ccc(OC)cc2)s1	2%	.	.	20%	-6%	41%
CCN(CC)c1ccc(/C=C/c2ccc3ccccc3n2)cc1	.	i	i	.	.	.
CCC(C(=O)Nc1cc(OC)c(NC(=O)c2ccccc2)cc1OC)c1ccccc1 (configuration not stated)	11µM*	-12%	-11%	-16%	29%	?
COc1cc2c(cc1NC(=O)CSCC(=O)O)oc1ccccc12	-15%	-23%	-6%	6%	3%	-21%
Clc1ccc(C(c2ccccc2)N2CCN(c3ccccn3)CC2)cc1 (configuration not stated)	-15%	-21%	-5%	?	-5%	6.6µM*
O=C(O)C[C@@H]1C(=O)O[C@@H]2C(COC(=O)c3cc(O)c(O)c(O)c3)O[C@@H](OC(=O)c3cc(O)c(O)c(O)c3)[C@@H](OC(=O)c3cc(O)c(O)c4c3[C@H]1[C@H](O)C(=O)O4)[C@H]2OC(=O)c1cc(O)c(O)c(O)c1 (some centres not stated)	.	.	.	3.3µM*	-6%	2.9µM*
COC(=O)c1ccc(C(=O)OC)c(NC(=O)CN(C)Cc2ccc(Cl)c(Cl)c2)c1	5%	-16%	-3%	10µM*	0%	?
COc1ccccc1-c1c(C)nn2c(N)c(-c3ccccc3)cnc12	?	i	-21%	8%	-51%	26%
FC(F)(F)c1ccc(-c2n[nH]c(=S)o2)nc1	1%	-15%	-13%	-12%	5%	-19%
O=c1cc(-c2ccccc2)oc2ccccc12	?	-3%	-4%	95%	.	123%
Cc1ccc(Cl)c(OCC(=O)Nc2ccc3c(c2)OCCO3)c1	10µM*	-13%	-6%	113%	-6%	.
CC(=O)Nc1sc2c(c1C#N)CCCCC2	?	.	.	?	-11%	.
Cc1occc1C(=O)N1CCN(C(c2ccccc2)c2ccccc2)CC1	6%	.	.	1.3µM*	-11%	-2%
Cc1cccc(NC(=S)N/N=C2\CC(C)(C)Oc3ccc(O)cc32)c1	?	?	-26%	?	10%	?
CC(C)C(=O)NN(C(=O)C(C)C)c1nc2ccccc2s1	2%	-10%	-3%	-2%	-1%	24%
CCc1ccc(NCc2cc3c(C)nn(-c4ccccc4)c3[nH]c2=O)cc1	-17%	-19%	-30%	.	-87%	?
CC(=O)Nc1ccc(/C=N/NC(N)=S)cc1	.	.	.	1%	.	-3%
CC(C)CN(CC(C)C)S(=O)(=O)N1CCC(C(=O)NC2CCCCCCC2)CC1	6%	-15%	-9%	?	-6%	12µM*

Assay outcomes: PubChem, National Center for Advancing Translational Sciences (NCATS)
